KCNQ2 pot = KCNQ2 (rat) channel potentiation; CHO-K1 KCNQ2, FluxOR thallium flux fluorescence; active compounds read high; B-score at 10 µM; 0.54% of 310,000 active; AID 2239;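 active = fluorescence ratio B-score at least 3 SD of library B-scores, with initial fluorescence B-score within 3 of them, cut at about 5.3 in these data; same plate scores as AID 2156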;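 also: B-score of peak minus minimum over baseline fluorescence ratio after K+ and Tl+ stimulus; positive B-score means potentiation of KCNQ2 with more thallium influx and brighter signal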
Target sequence (O88943 whole entry, looked up): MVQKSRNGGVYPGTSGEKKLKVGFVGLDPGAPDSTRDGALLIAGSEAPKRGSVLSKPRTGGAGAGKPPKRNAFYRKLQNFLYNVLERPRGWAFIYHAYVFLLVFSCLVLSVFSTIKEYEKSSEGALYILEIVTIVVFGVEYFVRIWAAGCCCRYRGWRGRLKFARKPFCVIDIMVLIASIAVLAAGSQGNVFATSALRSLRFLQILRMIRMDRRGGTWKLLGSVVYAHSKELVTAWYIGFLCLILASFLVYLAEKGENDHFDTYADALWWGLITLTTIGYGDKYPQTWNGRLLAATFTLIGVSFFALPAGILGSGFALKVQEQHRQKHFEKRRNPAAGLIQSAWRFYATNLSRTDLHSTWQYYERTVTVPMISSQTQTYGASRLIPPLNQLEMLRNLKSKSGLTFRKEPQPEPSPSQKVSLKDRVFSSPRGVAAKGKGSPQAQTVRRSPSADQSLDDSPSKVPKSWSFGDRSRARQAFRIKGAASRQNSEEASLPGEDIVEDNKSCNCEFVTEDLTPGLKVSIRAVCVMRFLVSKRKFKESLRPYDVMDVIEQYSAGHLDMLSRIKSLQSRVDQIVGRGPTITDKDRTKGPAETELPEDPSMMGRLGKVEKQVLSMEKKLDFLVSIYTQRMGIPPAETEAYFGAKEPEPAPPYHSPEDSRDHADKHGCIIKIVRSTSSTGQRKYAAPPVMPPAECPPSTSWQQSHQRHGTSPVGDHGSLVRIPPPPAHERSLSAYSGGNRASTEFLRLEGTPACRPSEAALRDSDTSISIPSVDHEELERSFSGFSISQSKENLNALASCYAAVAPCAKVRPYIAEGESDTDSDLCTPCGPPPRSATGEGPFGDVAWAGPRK
KCNQ2 inh = blocks the rat KCNQ2 potassium channel. O88943. CHO-K1 KCNQ2, FluxOR thallium flux, 20 min; active compounds read low. B-score at 10 µM. 1.1% of 310,000 active. AID 2156;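 active = fluorescence ratio B-score at most minus 3 library SDs, with starting brightness B-score within 2 library SDs, cut at about -5.5 in these data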
KCNQ2 inh conf = confirmation of rat KCNQ2 potassium channel inhibitors | shares compounds with KCNQ2 inh | KCNQ2-expressing cells, thallium flux, inhibition; active compounds read low | activity change, negative = inhibition, % at 10 µM | 57% of 1,000 active;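 also: 0% = vehicle wells and values are ratio percent relative to vehicle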
KCNQ1 spec = KCNQ2 inhibitor that also affects human KCNQ1 channel. shares compounds with KCNQ2 inh. KCNQ1-expressing cells, FluxOR thallium flux fluorescence; active compounds read low. activity change, negative = inhibition, % at 10 µM. 15% of 1,000 active. AID 493026;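 active = activity change at least 3 SD of negative controls below their mean in both duplicate wells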;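 also: CHO cells stably transfected with KCNQ1 and depolarized by potassium stimulus; peak minus minimum fluorescence over baseline after thallium addition; 0% = vehicle negative control and -100% = blank without thallium stimulus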
CHO parental ctr = counter-screen for KCNQ2 inhibitors: effect in parental CHO cells | activity change, % at 10 µM | thallium flux counter-screen; active compounds read low | shares compounds with KCNQ2 inh | 14% of 1,000 active | AID 493029;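 also: 0% = vehicle negative controls with stimulus buffer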
KCNQ2 inh confirm = blocks rat KCNQ2 current in automated patch clamp | KCNQ2-expressing cells | shares compounds with KCNQ2 inh | 49% of 550 active | calls only at 10 µM
Numbers without * were called inactive; i = inactive; . = no result given; + = active, no number. In the library only some 1.6% were active in any assay of this set; here they are far more common. Unless noted, no rule for the calls is given here.

SMILES	KCNQ2 pot	KCNQ2 inh	KCNQ2 inh conf	KCNQ1 spec	CHO parental ctr	others
CC(C)OC(=O)c1c(-c2ccc(C(C)C)cc2)csc1NC(=O)C1CCCO1 (configuration not stated)	-7.2	-7.2*	-32%*	i	i	KCNQ2 inh confirm=i
O=C(COc1coc(CN2CCN(c3ccccc3F)CC2)cc1=O)NCC1CCCO1 (configuration not stated)	.	i	.	.	.
CC(C)OC(=O)Cn1nc(C(c2ccccc2)c2ccccc2)oc1=O	.	i	.	.	.
COc1cccc(OC)c1C(=O)Nc1ccc2c(c1)N(S(=O)(=O)c1cccs1)CCC2	1.2	i	.	.	.
COc1cc(N/N=C/c2ccc(N(C)C)cc2)ncn1	.	i	.	.	.
CC(C)c1nc2ccccc2c2nnc(SCC(=O)NCc3ccco3)n12	.	i	.	.	.
COc1cc(C(=O)Nc2nnc(CC(C)C)s2)c([N+](=O)[O-])cc1OC	0.25	i	.	.	.
CCc1ncc(CN2CCCCC2C(=O)Nc2ccc(Oc3ccccc3)nc2)cn1 (configuration not stated)	0.05	i	.	.	.
O=P(c1ccccc1)(c1ccccc1)N(c1ccccc1)c1ccccc1	-6.8	-6.8*	-20%*	i	i	KCNQ2 inh confirm=+
CC1CC(NC(=O)CC#N)CC(C)(C)C1 (configuration not stated)	.	i	.	.	.
N#C/C(=C\c1cccnc1)C(=O)Nc1cccc2ccccc12	-6.7	-6.7*	i	i	i
CC1(C(=O)O)CCC(C(=O)N2CCOCC2)C1(C)C (configuration not stated)	0.89	i	.	.	.
Cc1cc(C)n2nc(C(=O)Nc3cccc(S(=O)(=O)N(C)c4ccccc4)c3)nc2n1	0.43	i	.	.	.
CN(C)c1oc(-c2ccccc2Cl)nc1P(=O)(c1ccccc1)c1ccccc1	-9.5	-9.5*	-39%*	-31%*	-24%*	KCNQ2 inh confirm=+
Cc1ccc(C(=O)N/C(=C\c2cccs2)C(=O)NCCCN2CCOCC2)cc1	1.2	i	.	.	.
CCOc1ccc(-c2nc(CSCC(=O)NC3CCCc4ccccc43)c(C)o2)cc1 (configuration not stated)	-8.8	-8.8*	-40%*	-37%*	-36%*	KCNQ2 inh confirm=+
CCCCOc1ccc(/C=C/C(=O)NC2=Nc3ccccc3NC(C)=C2C(=O)OCC)cc1OC	.	i	.	.	.
CCN1C(=O)CSC1=NC12CC3CC(CC(C3)C1)C2	-7.8	-7.8*	-32%*	-30%*	-30%*	KCNQ2 inh confirm=i
Cc1ccc(C2=NCCn3nc4cc([N+](=O)[O-])ccc4c32)cc1	0.25	i	.	.	.
CNc1nc(SC(C)C(=O)Nc2ccc(Cl)c(Cl)c2)nc(N2CCOCC2)n1 (configuration not stated)	1.2	i	.	.	.
CCN(Cc1ccccc1)C(=O)C1CCN(CC2CC=CCC2)CC1 (configuration not stated)	.	i	.	.	.
CCOC(=O)CN1C(=O)N[C@@H](c2cccc(F)c2)C(C(C)=O)=C1C	.	i	.	.	.
CC(Oc1cccc(Cl)c1)C(=O)Nc1cc(S(=O)(=O)N2CCOCC2)ccc1N1CCCC1 (configuration not stated)	.	i	.	.	.
Nc1cc(Cl)ccc1C(=O)OCC(=O)NC1CCCCC1	.	i	.	.	.
O=C(Nc1ccccc1N1CCN(C(=O)c2ccccc2)CC1)c1ccc(Cl)cc1	.	i	.	.	.
SMILES	KCNQ2 pot	KCNQ2 inh	KCNQ2 inh conf	KCNQ1 spec	CHO parental ctr	others
COc1ccc(/C=N/n2c(N)nc(-c3ccccc3)c2-c2ccccc2)cc1	-7	-7*	i	i	i
c1cc2c(cc1C1CCCCC1)c1c3n2CCCNC3CCC1 (configuration not stated)	-12	-12*	-34%*	i	i	KCNQ2 inh confirm=i
CCC(C)(C)n1nnnc1C(c1ccc(C)cc1)N(Cc1ccco1)Cc1cccs1 (configuration not stated)	-9.9	-9.9*	i	i	i
COc1ccc(Nc2ccc(Cl)nn2)cc1	0.66	i	.	.	.
O=C(COc1ccc(Br)cc1CNCCc1ccccc1)NCc1ccccc1	-7.6	-7.6*	-32%*	i	i	KCNQ2 inh confirm=+
O=C(O)c1cc(S(=O)(=O)N2CC3CC3C2C(=O)O)c(Cl)cc1Cl (configuration not stated)	.	i	.	.	.
Cn1c(=O)c2c(SCC(=O)N3CCCCC3)nc(-c3ccccc3F)nc2n(C)c1=O	2.8	i	.	.	.
CC(=O)N(CCC(Cc1ccccc1)c1ccc2c(c1)OCO2)Cc1ccccc1F (configuration not stated)	-7.2	-7.2*	-35%*	i	i	KCNQ2 inh confirm=i
O=C(COc1ccc2ccccc2c1Br)N1CCCC1	2.3	i	.	.	.
CSCCC(NC(=O)c1ccccc1Br)C(=O)N1CCC(C)CC1 (configuration not stated)	-12	-12*	-36%*	-39%*	-30%*	KCNQ2 inh confirm=+
COc1ccc2c(c1)cc(C(=O)N[C@@H](CCSC)C(=O)N1CCC(C(=O)O)CC1)n2C	0.32	i	.	.	.
Cc1nn(C)c(C(=O)NNC(=S)NCc2ccccc2)c1Cl	.	i	.	.	.
COCCn1c(Cc2ccccc2)nnc1SCc1ccc([N+](=O)[O-])cc1	0.11	i	.	.	.
O=C(COC(=O)c1cccnc1Cl)Nc1cc(S(=O)(=O)N2CCCCC2)ccc1Cl	0.17	i	.	.	.
COC(=O)C(NC(=O)c1ccccc1)=C1C=C(C)OC(C)=C1	5	i	.	.	.
COc1cc2cc(C(c3nnnn3C3CCCCC3)N(C)C3CCCCC3)c(=O)[nH]c2cc1OC (configuration not stated)	-11	-11*	i	i	i
COc1ccc(C(=O)NCC(c2ccco2)N2CCc3ccccc32)c(OC)c1 (configuration not stated)	-8	-8*	-31%*	i	i	KCNQ2 inh confirm=+
O=C(Nc1ccc(Br)c(C(F)(F)F)c1)c1ccccc1	-7.7	-7.7*	i	i	i
CC(=O)NC(Cc1ccc(F)cc1)C(=O)N1CCN(C(=O)NCc2ccccc2)CC1 (configuration not stated)	0.73	i	.	.	.
Cc1ccc(C(=O)NCCc2nnc3ccc(NCc4ccc5c(c4)OCO5)nn23)cc1	.	i	.	.	.
CCCCOC(=O)/C(=C/C=C/c1ccccc1)NC(=O)c1ccccc1	-6.9	-6.9*	-25%*	i	i	KCNQ2 inh confirm=i
CC(C)C(=O)Nc1ccc(N2CCCC2)c(Cl)c1	1.4	i	.	.	.
O=C(CSc1ccccc1C(=O)O)c1ccc(Cl)cc1	1	i	.	.	.
COc1ccccc1NC(=O)CCc1nnc2ccc(N3CCN(C)CC3)nn12	2.1	i	.	.	.
COc1ccc(Br)cc1CNC(=O)CN1C(=O)C(c2ccccc2)Oc2cccnc21 (configuration not stated)	-7	-7*	-26%*	i	i	KCNQ2 inh confirm=+
O=C(COc1ccc(Cl)cc1)N(Cc1ccccc1)c1ccccn1	-9.1	-9.1*	i	i	i
CCN1CCN(C(=O)c2ccc3c(c2)c(C)c(C)n3Cc2ccccc2)CC1	.	i	.	.	.
